ATXN2 expr inh: reduces ATXN2 reporter expression in HEK-293 cells; HEK-293 ATXN2-luciferase reporter, luminescence, 24 h; hit rate 0.72% among 360,000; Potency, µM (series often up to 57 µM), most hits filed as inhibitors; further: nearly all actives have a fitted effect of over 55% in size
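qHTS (up to 57 uM final) was run with 24 h compound exposure of reporter cells at 37 °C. Each well was multiplexed: SteadyGlo luminescence measured ATXN2-luciferase expression after a fluorogenic Gly-Phe-AFC viability readout (25 uM final).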
HepG2 viability: HepG2 cytotoxicity, counter-screen for TGF-b inhibitors. Potency, µM (top dose mostly 46.1 µM), most hits filed as cytotoxic. HepG2 CAGA-GFP viability, ATP luminescence, 18 h. hit rate 0.76% among 410,000
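HepG2 CAGA-GFP cells (1000/well, DMEM with 1% FBS) received compound, then TGF-beta at 500 pg/mL final, and were incubated 18 hours at 37 degrees C. Viability was read by CellTiter-Glo luminescence. Media-only wells were set as complete cell-killing and DMSO as no toxicity.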
S2 tox: reduces viability in counter-screen for ATXN expression inhibitors. hit rate 0.49% among 400,000. Potency, µM (top dose mostly 56.7 µM), most hits filed as cytotoxic. AID 651635. S2 cells (HEK-293 line with an ATXN2-luciferase reporter) viability, CellTiter-Fluor protease fluorescence, 24 h; further: nearly all actives have a fitted effect of over 40% in size
TGFb inhibitor: blocks TGF-b signaling. HepG2 CAGA-GFP TGF-b/SMAD3 reporter, GFP fluorescence, 18 h; TGF-beta stimulated, 500 pg/mL final. Potency, µM (doses to about 46.1 µM), most hits filed as inhibitors. hit rate 1.2% among 410,000; further: nearly all actives have a fitted effect of over 65% in size
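Using HEPG2 CAGA-GFP reporter cells at 1000 cells/well, we pinned test compounds, stimulated with recombinant TGF-beta (500 pg/mL final) and measured total well GFP after 18 h.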
IL1B secr inh: inhibitors of inflammasome signaling (IL-1 beta secretion). THP-1 LPS/ATP IL-1B secretion, AlphaLISA, 16 h; stronger effect = lower value. activity change, % at 57.5 µM. hit rate 4.7% among 360,000. AID 743279; in the data active means activity change below about -50%; inconclusive means mostly about -30% to -49%
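THP-1 cells pretreated 1 hr with compounds (up to 57.5 uM final), then stimulated with LPS (250 ng/mL final) plus ATP (1.25 mM final); secreted IL-1B measured by AlphaLISA after 16 hr, decreased signal indicating inhibition.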
Each line names hits and unclear results; the compound was inactive in the other large screens. An excerpt weighted towards active compounds, which were near 5.7% of everything screened. Unless noted, the call rests on the fitted dose curve; in most records, active means well fitted curve in the direction sought with a large enough effect; inconclusive means small, poorly fitted or top-dose-only effect, or another doubt; inactive means no such curve, though single readings can be large; an effect the other way counts as inactive or inconclusive.

COc1ccc(-c2csc(NC(=O)CN3C(=O)NC4(CCCC4)C3=O)n2)c(OC)c1	IL1B secr inh inconclusive
COc1ccc(-c2csc(NC(=O)c3cc(C)oc3C)n2)cc1OC	ATXN2 expr inh inconclusive, IL1B secr inh -83.9
COc1ccc(NC(=O)c2ccc([N+](=O)[O-])o2)cc1	TGFb inhibitor 11µM, IL1B secr inh -96
Cc1cc(Nc2cccc(C(F)(F)F)c2)nc2ccc(NC(=O)c3cncc(Br)c3)cc12	HepG2 viability 10µM, TGFb inhibitor inconclusive (no result: ATXN2 expr inh, S2 tox, IL1B secr inh)
COc1ccccc1CNCc1ccc(OC)c2ccccc12	TGFb inhibitor inconclusive, IL1B secr inh -81.9
Cc1ccccc1[C@@]1(C)ON(c2ccccc2C(F)(F)F)C1=O	ATXN2 expr inh inconclusive, S2 tox inconclusive, TGFb inhibitor inconclusive, IL1B secr inh -85
Oc1ccccc1Nc1nc(NCc2ccccc2)c2ccccc2n1	ATXN2 expr inh inconclusive, TGFb inhibitor 11µM, IL1B secr inh -101
CCOC(=O)C1(Cc2cccc(Cl)c2)CCCN(C(=O)c2ccco2)C1 (stereo not drawn)	none
CCOC(=O)C1=C(N)Oc2cc(O)ccc2C1c1ccc([N+](=O)[O-])cc1 (stereo not drawn)	TGFb inhibitor inconclusive, IL1B secr inh -70
Nc1ccc(Cc2ccc(C=O)cc2)cc1	none (no result: ATXN2 expr inh, S2 tox, IL1B secr inh)
OC1CCCN(Cc2c3ccccc3cc3ccccc23)C1 (stereo not drawn)	ATXN2 expr inh 17.8µM
O=C(NCC1(N2CCCCC2)CCCCC1)c1ccc(-n2cc(NC(=O)c3cccnc3)cn2)cc1	none (no result: ATXN2 expr inh, HepG2 viability, TGFb inhibitor, IL1B secr inh)
CSc1ccc(CCNc2ncnc3onc(C)c23)cc1	ATXN2 expr inh inconclusive (no result: IL1B secr inh)
NNC(=O)c1sc(-c2ccc(Cl)cc2)cc1N	IL1B secr inh -78
CCC(=O)N1CCc2cc(Br)cc(S(=O)(=O)CCC(=O)N3CCN(c4ccccc4F)CC3)c21	none (no result: IL1B secr inh)
COC(=O)C(=Cc1ccccc1[N+](=O)[O-])C(=O)OC	S2 tox 15.8µM, TGFb inhibitor inconclusive, IL1B secr inh -65.5 (no result: ATXN2 expr inh)
Cc1noc(/C=C/c2ccccn2)c1[N+](=O)[O-]	IL1B secr inh -51
CC1=C(c2ccc(C)cc2)S(=O)(=O)NC1=NCCCN1CCN(c2ccccc2F)CC1	TGFb inhibitor inconclusive (no result: ATXN2 expr inh, S2 tox, IL1B secr inh)
CC1=NN(c2ccccc2)C(=O)/C1=C\c1cn(CCC#N)nc1-c1ccc(Cl)cc1	TGFb inhibitor inconclusive, IL1B secr inh -85
C/C=C/c1ccc2c(c1)O[C@@H](CN(C)C(=O)c1ccc(F)cc1)[C@@H](C)CN([C@H](C)CO)S2(=O)=O	S2 tox inconclusive
COc1ccc(CN2CCC(Oc3ccc(C(=O)N4CCCCC4)cc3)CC2)cc1C	S2 tox inconclusive, IL1B secr inh -53
COc1ccc(/C=N/NC(=O)c2ccc(F)cc2)cc1CN1CCc2cc(OC)c(OC)cc2C1C (stereo not drawn)	IL1B secr inh -58.8
Cc1cccc(OCC(=O)Nc2ccc(Cl)c(-c3nc4ncccc4o3)c2)c1C	ATXN2 expr inh inconclusive, S2 tox inconclusive (no result: IL1B secr inh)
COc1cccc(-n2ccnc2SCC(=O)Nc2ccccc2F)c1	IL1B secr inh -70
O=C(Cn1c(=O)n(-c2ccccc2)c(=O)c2c3c(sc21)CCCC3)Nc1cccc(F)c1	S2 tox inconclusive (no result: IL1B secr inh)
CN(C)CCNC(=O)C1CCN(Cc2cc3ccccc3n2Cc2ccccc2)CC1	ATXN2 expr inh 22.4µM, HepG2 viability 11.2µM, TGFb inhibitor inconclusive (no result: S2 tox, IL1B secr inh)
Clc1ccc(OCCN2CCCCC2)cc1Cl	none
S=C(N/N=C/c1ccccc1Cl)Nc1ccccc1	TGFb inhibitor inconclusive
CN(C)c1ccc(N=Nc2ccc(/C=C/c3ccnc4ccccc34)cc2)cc1	none (no result: ATXN2 expr inh, S2 tox, IL1B secr inh)
O=C(C#Cc1ccccc1)Nc1ccccc1F	S2 tox inconclusive, TGFb inhibitor inconclusive, IL1B secr inh -93.3
CCOC(=O)c1ccc(NC(=O)CC2S/C(=N/N=C/c3c[nH]c4ccccc34)NC2=O)cc1 (stereo not drawn)	S2 tox inconclusive, IL1B secr inh -68
Cc1ccc2oc(C(=O)N(Cc3ccncc3)CC3CCCO3)c(C)c2c1 (stereo not drawn)	none
Cc1nc(-c2ccc(F)cc2)sc1CCNC(=O)c1ccccc1C(F)(F)F	S2 tox inconclusive (no result: IL1B secr inh)
CC=C1NC(=O)[C@H]2CSSCCC=C[C@H](CC(=O)N[C@H](C(C)C)C(=O)N2)OC(=O)[C@H](C(C)C)NC1=O	none (no result: HepG2 viability, S2 tox, TGFb inhibitor, IL1B secr inh)
CC1CCCCN1CCCNC(=O)c1[nH]c2ccccc2c1Sc1ccc(Cl)cc1 (stereo not drawn)	ATXN2 expr inh inconclusive, TGFb inhibitor inconclusive (no result: S2 tox, IL1B secr inh)
Cc1cc(/C=N/NC(=O)c2cccc([N+](=O)[O-])c2)c(C)n1-c1ccc(Cl)cc1Cl	IL1B secr inh -61
COc1ccc(CN(C2CCCC2)S(=O)(=O)c2ccc(-n3cnnn3)c(OC)c2)cc1OC	TGFb inhibitor inconclusive, IL1B secr inh -51.8
FC(F)(F)c1cccc(Sc2nc(-c3ccccc3)nnc2C(F)(F)F)c1	ATXN2 expr inh inconclusive, S2 tox 28µM, IL1B secr inh -118
COC(=O)c1ccc(Nc2cc(C)nc3ccc(C)cc23)cc1	S2 tox inconclusive, TGFb inhibitor inconclusive, IL1B secr inh -93
CC(=O)Nc1ccc(/C=C/C(=O)c2ccc(-n3nncc3-c3ccccc3)cc2)cc1	TGFb inhibitor inconclusive (no result: ATXN2 expr inh, S2 tox, IL1B secr inh)
CCCN1C(=O)S/C(=C\c2ccc(N3CCOCC3)o2)C1=O	S2 tox inconclusive, IL1B secr inh -98
COc1cccc(C2=NN(C(=O)c3cccs3)C(O)(C(F)(F)F)C2)c1 (stereo not drawn)	TGFb inhibitor inconclusive, IL1B secr inh -72
CN(C)c1ccc(N=Cc2ccncc2)cc1	none (no result: ATXN2 expr inh, S2 tox, IL1B secr inh)
c1csc(COc2ccccc2CNC2CCCCC2)c1	IL1B secr inh -72.6
COc1ccc(-c2csc(NC(=O)CCS(=O)(=O)c3ccccc3)n2)c(OC)c1	TGFb inhibitor inconclusive, IL1B secr inh -87.6
COc1ccc(-c2[nH]ncc2-c2ccc3c(c2)OCCO3)c(O)c1	S2 tox inconclusive, TGFb inhibitor inconclusive
Cc1ccn2cc(-c3cccc(NC(=O)c4cccs4)c3)nc2c1	TGFb inhibitor inconclusive, IL1B secr inh -99
Oc1ccccc1-c1nc2cnccn2c1Nc1ccc(Cl)cc1	ATXN2 expr inh inconclusive, S2 tox inconclusive, TGFb inhibitor 6.31µM (no result: IL1B secr inh)
c1ccc(C2=Nn3c(Cn4nnc5ccccc54)nnc3SC2)cc1	none
COc1cc2c(cc1OC)C(c1ccc3c(c1)OCO3)C1=C(CC(C)(C)CC1=O)N2 (stereo not drawn)	S2 tox inconclusive, IL1B secr inh -54.4
CC(C)C[C@H]1CNC(=S)N1C[C@H]1CCCN1C[C@H](CC(C)C)N1C[C@H](Cc2ccc(O)cc2)N(CC2CCCCC2)C1=S	ATXN2 expr inh inconclusive, IL1B secr inh -62 (no result: HepG2 viability, S2 tox, TGFb inhibitor)
COc1cc(/C=N/Nc2ccc(C(=O)O)cc2)ccc1O	ATXN2 expr inh inconclusive
